# Six1-Eya2 inh = qHTS Assay for Inhibitors of the Six1/Eya2 Interaction; Homeobox protein SIX1 (Homo sapiens) + Protein phosphatase EYA2 (Homo sapiens), …; AlphaScreen GST-Six1/His-Eya2 binding, biochemical; active compounds read low; activity change, % (no concentration beside the values); actives 0.56% (n = 360,000); AID 651725, 2012; in the data active = activity change below about -65%; inconclusive = mostly about -30% to -63%; also: % is scaled to controls: 0 for no effect and ±100 for the full control effect
#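 Six1/Eya2 binding was read as AlphaScreen signal after compounds were pinned into GST-Six1 plus His-tagged Eya2 (5X stock 250/500 nM) in pH 8.0 Tris/NaCl/TCEP buffer, beads added, then incubated 1 h, 37 C, dark.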
# HP1b chromo inh = HTS for Inhibitors of HP1-beta Chromodomain Interactions with Methylated Histone Tails. Potency, µM (titrated, usually from 114 µM), without a hit: at the top dose activity change, negative = inhibition, most hits filed as inhibitors. Chromobox protein homolog 1 (Homo sapiens), P83916. actives 0.56% (n = 390,000). AlphaScreen HP1-beta / biotin-H3K9me3 peptide binding; also: potency is read from the fitted curve at half-maximal effect; nearly all actives have a fitted effect of over 70% in size
# Target sequence (P83916 whole entry, looked up): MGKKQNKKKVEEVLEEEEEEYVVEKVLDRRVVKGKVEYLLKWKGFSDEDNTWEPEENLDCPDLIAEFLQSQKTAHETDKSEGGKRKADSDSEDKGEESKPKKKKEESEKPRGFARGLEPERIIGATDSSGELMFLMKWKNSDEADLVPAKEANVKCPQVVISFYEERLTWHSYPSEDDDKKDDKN
#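 Compound inhibition of the preformed complex between 50 nM HP1-beta and 50 nM biotinylated H3K9me3 peptide was read by AlphaScreen. Buffer was PBS pH 7.4 with 0.01% Tween-20. Incubations ran 30 min at room temperature, with 10 ug/mL donor/acceptor beads.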
# G9a inh = qHTS Assay for Inhibitors of Histone Lysine Methyltransferase G9a; G9a H3K9 monomethylation, AlphaScreen, 2 h; Potency, µM (doses to about 102 µM), without a hit: top-dose activity, negative = inhibition, usual class: inhibitors; AID 504332, 2011; Histone-lysine N-methyltransferase EHMT2 (Homo sapiens), Q96KQ7; actives 8.8% (n = 350,000); also: potency is read from the fitted curve at half-maximal effect; % is scaled to controls: 0 for no effect and ±100 for the full control effect; nearly all actives have a fitted effect of over 75% in size
# Target sequence (Q96KQ7 913-1193 limits assumed): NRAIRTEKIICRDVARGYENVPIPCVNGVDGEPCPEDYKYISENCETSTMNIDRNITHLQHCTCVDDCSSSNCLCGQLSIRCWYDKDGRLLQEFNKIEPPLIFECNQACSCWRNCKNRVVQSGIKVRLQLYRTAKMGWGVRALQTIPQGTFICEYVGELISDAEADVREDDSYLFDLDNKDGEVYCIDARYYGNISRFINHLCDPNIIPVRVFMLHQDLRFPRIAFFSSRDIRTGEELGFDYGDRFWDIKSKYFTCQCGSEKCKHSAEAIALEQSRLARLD
#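 Compounds were preincubated with 20 nM G9a for 15 min, after which biotinylated H3K9 peptide (500 nM) and SAM (20 uM) started a 2 h room-temperature reaction. Monomethylated product was quantified by antibody-based AlphaScreen chemiluminescence.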
# CtBP-E1A blk = qHTS Assay for Inhibitors of the CtBP/E1A Interaction; actives 0.49% (n = 340,000); AlphaScreen GST-E1A/His-CtBP binding, 1536-well; active compounds read low; activity change, % (no concentration beside the values); CtBP / adenovirus E1A interaction (AlphaScreen); in the data active = activity change below about -65%; inconclusive = mostly about -30% to -63%; also: % is scaled to controls: 0 for no effect and ±100 for the full control effect
#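 Protein mix (5X: 125 nM each GST-E1A, His-CtBP) was incubated with pinned compound 2 h at 37 deg C in dark, in 50 mM Tris pH 8.0 buffer with 300 mM NaCl. Glutathione donor and nickel acceptor beads followed; AlphaScreen signal read after 1 h.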
# BAZ2B inh = qHTS Assay for Inhibitors of BAZ2B | Potency, µM (doses to about 114 µM), without a hit: top-dose activity change, negative = inhibition, actives largely listed as inhibitors | AlphaScreen BAZ2B-H3K14Ac peptide displacement | AID 504333, 2011 | actives 4.4% (n = 360,000) | Bromodomain adjacent to zinc finger domain protein 2B (Homo sapiens), Q9UIF8; also: potency is read from the fitted curve at half-maximal effect; % is scaled to controls: 0 for no effect and ±100 for the full control effect; nearly all actives have a fitted effect of over 60% in size
#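 BAZ2B 50 nM plus b-H3(5-23)K14Ac 50 nM, PBS pH 7.4/0.01% Tween-20, 30 min RT; compound added (max 110 uM), 30 min RT; streptavidin donor/Ni-chelate acceptor beads 10 ug/mL final, 20 min dark; AlphaScreen read.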
# JMJD2A Tudor = qHTS Assay for Inhibitors of JMJD2A-Tudor Domain | Lysine-specific demethylase 4A (Homo sapiens), O75164 | AlphaScreen JMJD2A-Tudor / H3K4me3 peptide binding | Potency, µM (series often up to 114 µM), for the others: at the highest dose activity change, negative = inhibition, actives largely listed as inhibitors | actives 4.4% (n = 390,000) | AID 504339, 2011; also: potency is read from the fitted curve at half-maximal effect; % is scaled to controls: 0 for no effect and ±100 for the full control effect; nearly all actives have a fitted effect of over 50% in size
# * = called active by the depositor; ? = inconclusive; · = no result given; [ ] = another dose, or the depositor's remark. Compounds with a hit are over-represented: about 10% of the library has one in this group of screens. Unless noted, calls follow the shape of the dose curve; as a rule, active = well fitted inhibition curve with a large enough effect; inconclusive = small, poorly fitted or top-dose-only effect; inactive = no such curve, though single readings can be large or run the other way.
SMILES,Six1-Eya2 inh,HP1b chromo inh,G9a inh,CtBP-E1A blk,BAZ2B inh,JMJD2A Tudor
CCOC(=O)c1ccccc1NC(=O)Nc1cc2c(cc1N1CCCC1)n(C)c(=O)n2C,·,15%,?,·,50µM*,?
CCOC(=O)c1c(NS(=O)(=O)c2ccc(Br)cc2)sc2c1CCC2,-19,-16%,·,-9,·,79µM*
CC(C)CCNC(=O)c1ccc2c(c1)NC(=O)C(CS(=O)(=O)Cc1cccc(Br)c1)N2 (stereo not drawn),·,22%,13µM*,·,2%[57.1 µM],?
CCn1ccnc1CN1CCc2c([nH]c3ccccc23)C1C(C)(C)C (stereo not drawn),-9,-4%,?,-7,?,?
Cc1cc(C)cc(OCCN2CCOCC2)c1,2,?,11µM*,2,-31%,28µM*
Cc1cccc(-n2c(C)c(-c3ccccc3)[nH]c2=S)c1,-15,?,·,-12,?,35µM*
CC(CSc1n[nH]c(=S)s1)c1ccccc1 (stereo not drawn),-12,50µM*,·,-18,·,18µM*
CN(C)CCOC1c2ccccc2CCc2ccc3ccccc3c21 (stereo not drawn),-17,?,·,-14,·,32µM*
CCOc1ccc(Oc2ccc(Cl)cc2N)cc1,0,47%,50µM*,·,?,1%
N=C1c2ccccc2CN1NC(=O)COc1ccc(Cl)cc1,8,24%,35µM*,-8,-12%,-3%
Cc1nnc(SC2CC(=O)N(c3ccccc3)C2=O)s1 (stereo not drawn),3,-7%,8.9µM*,0,2%,12%
O=C(NCc1ccc(F)cc1)C1CCN(c2ncnc3c2nc2n3CCCCC2)CC1,·,25%,7%[59 µM],·,1%,-11%
O=S1(=O)c2ccccc2N(Cc2cccc(Cl)c2)c2ccccc21,·,25%,-18%[59 µM],·,-36%,-16%
NC1=NN=C(N2N=C(c3ccc(Br)cc3)CC2(O)C(F)(F)F)n2ncnc2C1 (stereo not drawn),?,26%,122%[59 µM],-8,1%,-11%
Cc1ccc(C(=O)CC2(O)C(=O)N(Cc3ccccc3)c3ccccc32)c(C)c1 (stereo not drawn),·,?,2.2µM*,·,10µM*,40µM*
Cc1nnc(N2CCCC(C(=O)Nc3ccccc3C(F)(F)F)C2)c2nn(-c3ccccc3)c(C)c12 (stereo not drawn),·,51%,?,·,-28%,-16%
NS(=O)(=O)c1ccc(N=C2C(=O)Nc3ccccc32)cc1,11,70%,·,0,-10%,-12%
O=C1OC(c2ccc(Cl)cc2)/C(=C(/O)c2ccccc2)C1=O (stereo not drawn),4,-2%,·,3,?,32µM*
O=C(CCN1C(=O)/C(=C/c2cccs2)SC1=S)Nc1ccc(C(=O)O)cc1,-11,-1%,?,?,56µM*,?
O=C(COC(=O)c1ccc(Cl)nc1)Nc1ccc(N2CCOCC2)cc1,5,-12%,56µM*,-12,22%,-13%
C/C(=N\Nc1nc2ccccc2s1)c1cccs1,-11,-16%,-45%[59 µM],-7,?,?
CCNC(=O)C1CCN(c2nc3ccccc3nc2C(F)(F)F)CC1,·,28%,0%[59 µM],·,0%,2%
COc1ccc(-c2nnc(SCCC(=O)O)n2-c2ccccc2)cc1,1,41%,?,2,-14%,40µM*
CCCCn1c(N)c(N(CCOC)C(=O)c2cc(-c3ccc(C)cc3)nc3ccccc23)c(=O)[nH]c1=O,7,35%,-18%[0.501 µM],-1,6%,-4%
CC(=O)N1N=C(c2ccc(C)o2)CC1c1ccc(Br)cc1 (stereo not drawn),-11,-1%,·,-17,?,-26%
SMILES,Six1-Eya2 inh,HP1b chromo inh,G9a inh,CtBP-E1A blk,BAZ2B inh,JMJD2A Tudor
NS(=O)(=O)c1ccc(Nc2nc(-c3ccc4ccccc4c3)cs2)cc1,-6,-7%,35µM*,-11,-5%,?
CCOc1ccc2nc(SCC(=O)N(CC(C)C)c3c(N)n(Cc4ccccc4)c(=O)[nH]c3=O)[nH]c2c1,-8,16%,50µM*,16,-2%,-9%
Cc1cccc(OC(=O)c2cc(-c3ccc(Cl)cc3)on2)c1C,·,85%,25%[59 µM],·,-3%,-21%
N#Cc1c(SCC(=O)Nc2nc3ccc(Br)cc3s2)sc2c(O)cc(=O)[nH]c12,-16,22µM*,40µM*,-21,20µM*,25µM*
Cc1ccc(C)c(NC(=O)CN2C(=O)CCc3ccccc32)c1,·,-7%,?,·,79µM*,?
COCCCn1c(=O)c2sccc2n2c(CCCC(=O)Nc3ccc(F)c(F)c3)nnc12,·,30%,-3%[59 µM],·,-6%,-13%
COc1ccc(/C=N/NC(=O)CNC(=O)COc2ccccc2)cc1,3,6%,6%[59 µM],2,9%,-6%
CCCSc1nc2sc3c(c2c(=O)[nH]1)CCN(Cc1ccccc1)C3,-3,10%,10µM*,-6,-2%,-27%[11.4 µM]
Cc1ccc(C(=O)Nc2cc(-c3nc4ncccc4o3)ccc2C)c(C)c1,·,44%,1%[59 µM],·,-1%,-31%
Cc1ccc2c(c1)-c1nc(-c3ccccc3)cc(-c3ccccc3)c1CO2,·,59%,-1%[59 µM],·,-10%,20%
CCCCCC[n+]1c(-c2ccccc2)csc1Nc1ccccc1,-15,17%,16µM*,2,18µM*,-11%
Cc1c(Cl)cnc(NC(=O)COC(=O)/C=C/c2ccco2)c1Cl,?,-4%,45µM*,-3,50µM*,?
COc1cccc(C(=O)n2nc(-c3ccco3)nc2NCc2cccs2)c1,·,-21%,-48%[59 µM],·,-5%,4%
CCc1ccc2c(c1)-c1ccccc1S(=O)(=O)N2CC(=O)N1CCC(C)CC1,·,14%,-26%[59 µM],·,-15%,-21%
NC(=O)c1c(NC(=O)C(=O)NCCCN2CCOCC2)sc2c1CCCC2,-8,38%,?,-14,-15%,-11%
